The source of these data is PubChem BioAssay AID504727 (Broad Institute, 2011).

The structures appear in SMILES notation. Active and inactive are the calls of the source.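 Rule for the calls: active = fitted half-maximal concentration AC50 at or below ten times the highest valid tested dose, with signal falling as DNA is displaced (actives reach about 34 µM in these data); inconclusive = flat fit at moderate signal loss, or poor fit quality; inactive = the rest, including signal rising instead of falling.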

This test in a line: DNA intercalators displacing acridine orange, dose response, artefact control for KSHV LANA DNA-binding inhibitor project, biochemical, fluorescence polarization, cherry-picked samples, set 2 (AID 504727).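 For activity change, negative = DNA displacement: 0% = median of neutral control wells and -100% = mitoxantrone positive control wells.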 The note with it: AC50: Acridine orange-DNA displacement; series mostly up to 35 µM; activity change, negative = DNA displacement: at the top concentration.
Turning to `CC(=O)O[C@@H]1[C@@H](OC(C)=O)[C@H](n2ccc3cc([N+](=O)[O-])ccc32)OC[C@@H]1OC(C)=O`, the “activity change, negative = DNA displacement” value (from here on “activity change”) is 5.05% (inactive). As to `CC(C)CCN1C(=O)c2cccc3c(N)ccc(c23)C1=O`, the AC50 (commonly the concentration at which the activity in the assay is half-maximal) was 7.39 µM (active). Consider `Cc1ccc(NC(=O)CN2C(=O)N/C(=C/c3cccn3-c3ccc(C(=O)O)cc3)C2=O)cc1`, for which the “activity change” value is 25% (inactive).

For the molecule `O=c1cc2c(=O)oc3cc(O)c(O)oc3c2c(O)c1O`, the “activity change” value is 8.73% (inactive). For `O=C1c2ccccc2-c2onc3ccc(NCc4ccco4)c1c23`, the AC50 is 3.82 µM (active). On to `COc1ccc2[nH]c3c(C)c4cc[n+](C)cc4c(C)c3c2c1`, for which the AC50 is 2.53 µM (active). For the molecule `COc1ccc(Cl)cc1C(=O)NNC(=O)c1cc2ccccc2o1`, the “activity change” value was 7.26% (inactive). As to `NC(=S)N/N=C/c1ccc(-c2ccc([N+](=O)[O-])cc2)o1`, the “activity change” value was 16.8% (inactive). `O=C(CN1CC[C@@]2(O)CCCC[C@H]2[C@@H]1c1ccc(F)cc1)NCc1ccco1`: the “activity change” value is -2.12% (inactive). The same measure, in the same setting: with `Cc1ccc(OCC(=O)O/N=C(\N)Cc2ccc([N+](=O)[O-])cc2)cc1C` the figure was 4.56% (inactive); with `COc1cc2c(cc1OC)CN(C(=O)c1ccc(S(=O)(=O)N3CCCC3)cc1)CC2`, 5.19% (inactive). Still for that read-out and setting: with `O=C(O)c1cccc(-n2cccc2/C=C2/NC(=O)N(c3ccc(Cl)cc3)C2=O)c1` the figure was 9.15% (inactive); with `COc1ccc(OCC(=O)N2CCN(c3cccc(C(F)(F)F)c3)CC2)cc1`, 4.78% (inactive).

On to `O=C(O)C1Nc2c(O)cc(Cl)c([N+](=O)[O-])c2C2C=CCC12` (stereo not drawn), for which the “activity change” value is -18% (inactive).

Take `CCc1ccc[n+](-c2[nH]c(=O)sc2/C=N/NC([S-])=Nc2ccccc2)c1`: the AC50 was 14.8 µM (active). In the case of `Cn1nc(-c2ccccc2)c2nc3ccccc3nc21`, the AC50 is 35.8 µM (active).

Take `COc1ccc(N(C(=O)c2ccc(Cl)cc2)C2=CC3CCC(C2)N3C)cc1` (stereo not drawn): the “activity change” value is 4.22% (inactive). With `O=C(C1CCCO1)N1CCN(c2ncccn2)CC1` (stereo not drawn), the “activity change” value was 4.25% (inactive).

As to `O=C(O)c1ccccc1NS(=O)(=O)c1ccc(N/N=C/c2ccc(O)c(O)c2)c([N+](=O)[O-])c1`, the “activity change” value was 2.24% (inactive). For the molecule `O=c1c2cc(O)c(O)cc2oc2cc(O)c(C3OC(CO)C(O)C(O)C3O)c(O)c12` (stereo not drawn), the “activity change” value is 2.47% (inactive). The same measure, in the same setting: next, `O=C(O)/C=C/c1ccccc1Oc1ccccc1`: 5.3% (inactive).

Turning to `CNc1ccc2c3c(cccc13)C(=O)N(C)C2=O`, the AC50 is 0.872 µM (active).

Take `O=C(O)C(Cc1ccccc1)N1C(=O)/C(=C/C=C/c2ccco2)SC1=S` (stereo not drawn): the “activity change” value was 14.5% (inactive). For the molecule `CCN(CC)c1ccc2cc(S(=O)(=O)c3ccc(C)cc3)c(=O)oc2c1`, the “activity change” value is -122% (inactive).

For the molecule `O=S(=O)(O)c1cccc2c(N=Nc3ccc(O)c4ncccc34)cccc12`, the “activity change” value was 5.4% (inactive). The same measure, in the same setting: with `O=c1[nH][nH]cc1C=Nc1ccc(Cl)cc1Cl` the figure was 0.061% (inactive); with `COc1ccc(-c2nc(C(=O)O)cs2)cc1OC`, 3.6% (inactive); with `COc1ccc(/C=C/C(=O)NC(=S)Nc2ccc(S(N)(=O)=O)cc2)cc1`, 1.61% (inactive).

Turning to `COc1cccc(-c2cc(C(=O)N3CCN(S(=O)(=O)c4ccccc4)CC3)[nH]n2)c1`, the “activity change” value is -0.76% (inactive). As for `CCCn1c(SCC(=O)NCc2cccs2)nc2c1c(=O)n(C)c(=O)n2C`, the “activity change” value is 5.06% (inactive).

For `COc1ccc(-c2cc(C(=O)N(C)CCc3ccc(OC)c(OC)c3)c3ccccc3n2)cc1`, the “activity change” value was -3.19% (inactive). Same read-out and setting: next, `CCc1ccc(N2CC(C(=O)OCC(=O)N(CC)c3c(N)n(Cc4ccccc4)c(=O)[nH]c3=O)CC2=O)cc1` (stereo not drawn): 1.35% (inactive); `Cc1cc(C)c2c(c1)NC(C(=O)O)C1CC=CC21` (stereo not drawn): -1.24% (inactive); `O=c1c2c(nc3cc(-c4ccc(F)cc4)[nH]n13)CCC2`: 2.38% (inactive). For `CN(C)/C=N/c1nc2nccc(-c3ccc(Cl)cc3)n2n1`, the “activity change” value was -2.19% (inactive). On the same count and under the same terms, with `CC(C)C(=O)N1CCN(c2ccccc2NC(=S)NC(=O)c2ccco2)CC1` the figure was 1.99% (inactive); with `Cc1cccc(COc2ccc(/C=N/NC(=O)c3nnn(-c4nonc4N)c3COc3ccc(F)cc3)cc2)c1`, -3.72% (inactive); with `O=C(NCCCN1CCCC1=O)c1ccc2c(c1)ncn2C1CCCCC1`, 1.32% (inactive).
